Results on 21 compounds are retold here after PubChem BioAssay (EPA / NIEHS).

Results filed as inconclusive are left out. The source made the active and inactive calls. The calls were made as follows: active = hit-call score of the fitted dose curve at least 0.9, where 1 is the maximum; inconclusive = response in the unintended direction; inactive = score below 0.9.

Chain of human Retinoic Acid Receptor gamma (RARg), RARG (gene 5916) (P13631 whole entry, looked up, the tested form may be a part): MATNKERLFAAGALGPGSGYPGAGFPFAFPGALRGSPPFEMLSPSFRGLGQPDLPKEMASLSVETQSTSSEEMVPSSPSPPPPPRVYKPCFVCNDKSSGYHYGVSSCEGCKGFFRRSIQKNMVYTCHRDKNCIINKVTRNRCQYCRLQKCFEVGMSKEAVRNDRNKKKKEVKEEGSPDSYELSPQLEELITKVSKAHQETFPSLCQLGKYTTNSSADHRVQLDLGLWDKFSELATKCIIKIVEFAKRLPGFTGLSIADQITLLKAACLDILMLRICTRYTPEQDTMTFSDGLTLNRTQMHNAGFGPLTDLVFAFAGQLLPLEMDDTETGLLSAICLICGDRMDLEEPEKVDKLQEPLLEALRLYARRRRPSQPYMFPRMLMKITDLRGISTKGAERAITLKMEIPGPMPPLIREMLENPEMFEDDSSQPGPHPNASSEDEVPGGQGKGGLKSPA

This assay has as its target human Retinoic Acid Receptor gamma (RARg), RARG (gene 5916) (UniProt P13631). Put plainly: ATG_RARg_TRANS: Attagene TRANS-FACTORIAL HepG2 Assay for human Retinoic Acid Receptor gamma (RARg) (AID 2283009). A digest of the protocol: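 HepG2 cells transiently transfected with multiplexed reporter units expressing chimeric RARg-GAL4 and GAL4-UAS-driven reporters; 24 h compound exposure. Reporter mRNA quantified by RT-PCR with fluorescent labelling and capillary electrophoresis; gain-of-signal fitted relative to DMSO baseline.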
Turning to `C#CCC1=C(C)C(OC(=O)C2C(C=C(C)C)C2(C)C)CC1=O` (stereo unspecified), the compound was classed as inactive.
For `N#CSCSC#N` the value was “inactive”.
For `CCOC(=O)COc1cc(-c2nn(C)c(OC(F)F)c2Cl)c(F)cc1Cl` the value was “inactive”; for `CCCOCC(=Nc1ccc(Cl)cc1C(F)(F)F)n1ccnc1`, “inactive”; for `CN1COCN(Cc2cnc(Cl)s2)C1=N[N+](=O)[O-]`, “inactive”.
With `Nc1nc(N)nc(NC2CC2)n1`, the call was inactive.
For `CON=C(C(=O)OC)c1ccccc1CON=C(C)c1cccc(C(F)(F)F)c1` the value was “inactive”; for `CCCCN(CC)c1c([N+](=O)[O-])cc(C(F)(F)F)cc1[N+](=O)[O-]`, “inactive”.
For `CSc1nc(NC(C)C)nc(NC(C)C)n1` the value was “inactive”; for `Cc1cc(C2CC2)nc(Nc2ccccc2)n1`, “inactive”; for `O=[N+]([O-])c1cc(C(F)(F)F)c(Cl)c([N+](=O)[O-])c1Nc1ncc(C(F)(F)F)cc1Cl`, “inactive”.
Take `COP(=O)(OC)C(O)C(Cl)(Cl)Cl` (stereo unspecified): the compound was classed as inactive.
Next, `CC(C1CC1)C(O)(Cn1cncn1)c1ccc(Cl)cc1` (stereo unspecified): “inactive”; `CC(Oc1cccc(Cl)c1)C(=O)O` (stereo unspecified): “inactive”; `CC(C)N(C(=O)SCC(Cl)=C(Cl)Cl)C(C)C`: “inactive”.
For `CCCCSP(=O)(SCCCC)SCCCC` the value was “inactive”; for `C=C(C)[C@H]1Cc2c(ccc3c2O[C@@H]2COc4cc(OC)c(OC)cc4[C@@H]2C3=O)O1`, “inactive”; for `CCCSP(=O)(OCC)Oc1ccc(Br)cc1Cl` (stereo unspecified), “inactive”.
For `CCOP(=S)(OCC)Oc1ccc2c(C)c(Cl)c(=O)oc2c1` the value was “inactive”.
As for `CCOC(=O)CC(SP(=O)(OC)OC)C(=O)OCC` (stereo unspecified), the call was inactive.
For `O=C(O)c1cc(Oc2ccc(C(F)(F)F)cc2Cl)ccc1[N+](=O)[O-]` the value was “inactive”.
